Here are results for 40 compounds from PubChem BioAssay (Tox21).

Inconclusive results are not listed. Unmarked numbers belong to inactive results. Calls follow the shape of the dose curve; as a rule, active = well fitted inhibition curve with a large enough effect in the repeat runs; inconclusive = weak or mixed curves; inactive = flat fitted curve, though single readings scatter.
% is scaled to controls: 0 for no effect and ±100 for the full control effect.

Chain of Voltage-gated inwardly rectifying potassium channel KCNH2 (Homo sapiens) (Q12809 whole entry, looked up): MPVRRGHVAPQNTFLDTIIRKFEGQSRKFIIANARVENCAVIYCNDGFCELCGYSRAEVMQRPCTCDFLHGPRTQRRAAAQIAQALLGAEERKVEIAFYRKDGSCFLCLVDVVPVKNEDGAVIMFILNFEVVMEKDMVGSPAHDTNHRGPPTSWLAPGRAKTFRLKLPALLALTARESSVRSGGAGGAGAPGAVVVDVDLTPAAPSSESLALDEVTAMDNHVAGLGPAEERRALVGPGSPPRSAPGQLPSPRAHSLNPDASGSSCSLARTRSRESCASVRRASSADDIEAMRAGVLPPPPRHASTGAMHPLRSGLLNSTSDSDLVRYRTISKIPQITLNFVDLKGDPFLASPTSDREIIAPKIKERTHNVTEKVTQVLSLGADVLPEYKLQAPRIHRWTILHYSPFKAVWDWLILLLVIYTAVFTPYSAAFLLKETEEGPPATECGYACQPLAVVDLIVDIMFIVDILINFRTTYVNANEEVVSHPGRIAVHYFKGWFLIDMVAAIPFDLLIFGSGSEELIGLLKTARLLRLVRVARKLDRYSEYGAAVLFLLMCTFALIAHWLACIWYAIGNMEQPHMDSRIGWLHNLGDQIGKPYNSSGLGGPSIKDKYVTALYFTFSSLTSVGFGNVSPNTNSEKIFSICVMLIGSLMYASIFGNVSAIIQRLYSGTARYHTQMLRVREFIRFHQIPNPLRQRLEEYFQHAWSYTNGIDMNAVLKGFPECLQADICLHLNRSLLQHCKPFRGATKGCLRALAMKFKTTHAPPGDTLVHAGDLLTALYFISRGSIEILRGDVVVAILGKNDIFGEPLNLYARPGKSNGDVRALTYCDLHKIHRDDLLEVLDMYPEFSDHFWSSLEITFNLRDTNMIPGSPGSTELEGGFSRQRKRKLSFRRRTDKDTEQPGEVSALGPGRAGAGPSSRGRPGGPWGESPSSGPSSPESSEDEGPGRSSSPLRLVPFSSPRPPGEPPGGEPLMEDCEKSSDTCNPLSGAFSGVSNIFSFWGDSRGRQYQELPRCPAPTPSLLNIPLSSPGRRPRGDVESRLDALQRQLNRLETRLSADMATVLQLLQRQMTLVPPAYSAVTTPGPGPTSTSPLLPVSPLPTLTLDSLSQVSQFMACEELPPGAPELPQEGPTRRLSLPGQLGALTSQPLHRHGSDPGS

This experiment has as its target Voltage-gated inwardly rectifying potassium channel KCNH2 (Homo sapiens) (UniProt Q12809). As to the kind of experiment: Human Ether-a-go-go-Related Gene (hERG) channel small molecule antagonists: fluorescence cell-based qHTS assay (AID 1671200). Also: nearly all actives have a fitted effect of over 50% in size. Conditions: hERG-U2OS cells, FluxOR thallium flux fluorescence; series mostly up to 76.8 µM; activity change, negative = inhibition: at the top concentration. From the text: National Center for Advancing Translational Sciences [NCATS]
U.S. Environmental Protection Agency [EPA]
National Institutes of Environmental Health Sciences [NIEHS]
National Toxicology Program [NTP]
U.S. Food and Drug Administration [FDA]
Mutations in the hERG channel cause Long QT (LQT) syndrome. LQT syndrome is a cardiac disorder which can cause ventricle arrhythmia and sudden death. Additionally, compounds which block the hERG channel can cause acquired LQT syndrome. Several FDA approved drugs have been removed from the market due to their hERG blocking activity. A cell-based hERG channel inhibition assay can be used to screen chemical compounds that inhibit hERG channel. This assay measures hERG channel activity using thallium ions as surrogate ions to measure potassium into the cells.
Tox21 Assay Protocol Summary:
hERG-U2OS cells were resuspended in culture medium and dispensed into 1536-well, black wall/clear-bottom plates at 1000cells/well/3uL using a Multidrop Combi dispenser (Thermo Fisher, Waltham, MA). After plates were incubated at 37 C overnight, 3 uL of Loading Buffer provided by FluxOR II Potassium Ion Channel Assay kit (Thermo, Carlsbad, CA) was added to each well. The assay plates were then incubated at room temperature in the dark for 1h. […] After the assay plates were incubated at room temperature for 10 min, 1 uL of Stimulus Buffer provided by FluxOR II Potassium Ion Channel Assay kit was added into each well and fluorescence intensity (480nm excitation/540nm emission) was continuously measured for 2 min at 1 second intervals using a Functional Drug Screening System (FDSS) 7000EX kinetic plate reader (Hamamatsu, Japan).
(The hERG channel carries a current that helps repolarise heart muscle cells.)
Take `O=C(CCOCCOCCOCCOCCC(=O)Nc1c(I)cc(I)c(C(=O)O)c1I)Nc1c(I)cc(I)c(C(=O)O)c1I`: the “activity change, negative = inhibition” value is 2.26% [at 35.3 µM].
To `COc1ccc(COC=O)cc1` belongs 8.11%; to `NC(=O)c1ncn([C@@H]2O[C@H](CO)[C@@H](O)[C@H]2O)c1O`, 15.7% [at 35.3 µM].
To `CCCCCCCCC=O` belongs 0.921%; to `NC(N)=NS(=O)(=O)c1ccc(N)cc1`, 3.5% [at 35.3 µM].
As for `CC(C)CCCC(C)NCCC(C)C` (stereo not given), the figure is 0.317% [at 35.3 µM]; as for `COC(=O)CCCC(=O)O`, -3.71%; as for `CCCCC1CCCCC(=O)O1` (stereo not given), 3.18%.
As for `Cc1c(F)cc2c(=O)c(C(=O)O)cn3c2c1CCC3C` (stereo not given), the “activity change, negative = inhibition” value is 1.7% [at 35.3 µM].
To `CCCC(C)CO` (stereo not given) belongs -1.55%; to `Cc1ccccc1Br`, 1.58%; to `Nc1cc(N)cc(C(=O)O)c1`, -4.23%.
In the case of `CNC(=O)c1c(I)c(NC(=O)CCCCC(=O)Nc2c(I)c(C(=O)O)c(I)c(C(=O)NC)c2I)c(I)c(C(=O)O)c1I`, the “activity change, negative = inhibition” value was -4.33% [at 35.3 µM].
To `CC/C=C\C#N` belongs 0.836%.
To `c1ccc(SCCSc2ccccc2)cc1` belongs 0.456%; to `CC(C)(C)OC(=O)N1C[C@@H](F)C[C@H]1C(=O)O`, 8.65%; to `COc1cccc(Br)c1`, 10%.
As for `CCCCCCOC(=O)CC(CC(=O)OCCCCCC)(OC(=O)CCC)C(=O)OCCCCCC`, the figure is 0.0205%.
For `CC(C)(O)C(=O)c1ccc(OCCO)cc1`, the “activity change, negative = inhibition” value is 2.13%.
As to `C1=C\CC/C=C\CC/C=C\CC/1`, the “activity change, negative = inhibition” value was 3.16%.
For the compound `Nc1nc2c(ncn2CCC(CO)CO)c(=O)[nH]1`, the “activity change, negative = inhibition” value is -1.23% [at 35.3 µM].
As for `CC(CCO)CCCC(C)(C)O` (stereo not given), the figure is 3.94%; as for `Nc1ncnc2c1ncn2Cc1c(F)cccc1Cl`, -1.85% [at 35.3 µM].
As to `COCc1ccc(COC)cc1`, the “activity change, negative = inhibition” value was -2.78%.
Consider `C[C@H]1O[C@@H](n2cc(F)c(=O)[nH]c2=O)[C@H](O)[C@@H]1O`, for which the “activity change, negative = inhibition” value is 1.71% [at 35.3 µM].
To `CCCCOCC(C)OCC(C)O` (stereo not given) belongs 8.83%.
To `C=CCOc1nc(OCC=C)nc(OCC=C)n1` belongs -10.3%; to `CCC(=O)Nc1cccc(N)c1`, -1.31%; to `C=CC(=O)N1CCOCC1`, 1.08%.
As for `CC(C)c1ccc2oc3nc(N)c(C(=O)O)cc3c(=O)c2c1`, the figure is 2.8% [at 35.3 µM]; as for `N#CCN(CC#N)CCN(CC#N)CC#N`, -1.31%; as for `CC(=O)O[C@H](CC(=O)[O-])C[N+](C)(C)C`, 2.21%.
In the case of `CC(C)CCCC(C)CCCC(C)CCCCC(C)CCCC(C)CCCC(C)C` (stereo not given), the “activity change, negative = inhibition” value was 0.0625% [at 35.3 µM].
Regarding `Cc1nc(-c2ccc(OCC(C)C)c(C#N)c2)sc1C(=O)O`, the “activity change, negative = inhibition” value is -16% [at 35.3 µM].
In the case of `CCO[Si](CCCN=C=O)(OCC)OCC`, the “activity change, negative = inhibition” value was -2.1%.
To `Cc1ccc(N)cc1[N+](=O)[O-]` belongs -0.283%; to `NC(CS)C(=O)O` (stereo not given), 2.85% [at 35.3 µM]; to `CCN(CC)C(=O)c1ccc(O)c(OC)c1`, 3.03% [at 35.3 µM].
As for `C=C(C)C(=O)NCCCN(C)C`, the figure is 1.35%.
For `CC12CCC(CC1=O)C2(C)C` (stereo not given), the “activity change, negative = inhibition” value was 3.22%.
